Results on 5 compounds are retold here after PubChem BioAssay.

The source made the active and inactive calls.

Assay [1] is described as follows: small molecules captured by biotinylated probe aFSTL3 – biochemical, small-molecule microarray, fluorescence 635/667, stem cell growth factor project, primary screen (AID 1064).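 Also: measures binding of the biotinylated anti-FSTL3 antibody to printed compounds.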 The note with it: higher = more signal.
Assay [2] in a line: binders from COS7 lysate, DM2A8 probe, primary screen, torsin A project, cell lysate, small-molecule microarray, fluorescence 635/667 (AID 1065). The conditions noted are these: higher = more signal, COS7 lysate expressing mutant human TOR1A.
The nature of assay [3]: small molecules captured by biotinylated probe aFGF2 – biochemical, small-molecule microarray, fluorescence 635/667, stem cell growth factor project, primary screen (AID 1067).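 Also: measures binding of biotinylated aFGF2 protein to printed compounds on slides; z-score merges feature fluorescence and signal-to-noise across triplicate slides.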 The conditions noted are these: higher = more signal.
Assay [4] in a line: small molecules captured by biotinylated probe aFGF10 – biochemical, small-molecule microarray, fluorescence 635/667, stem cell growth factor project, primary screen (AID 1071).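 Also: score merges 667 nm spot intensity and signal to noise from triplicate slides.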 The note with it: higher = more signal.
Assay [5] addresses Neurogenic locus notch homolog protein 2 (Homo sapiens) (UniProt Q04721). As to the kind of experiment: small molecules binding Notch2 protein – biochemical, small-molecule microarray, 635 nm fluorescence, stem cell growth factors, primary screen (AID 1073). The note with it: higher = more signal.
For assay [6], the target named is Pro-neuregulin-1, membrane-bound isoform (Homo sapiens) (UniProt Q02297). The assay is described as follows: small molecules binding neuregulin-1 protein – biochemical, small-molecule microarray, fluorescence 635/667, psychiatric disease protein project, primary screen (AID 1075).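 Also: score combines 667 nm spot fluorescence with signal to noise.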 The note with it: NRG1 binding, 635 nm fluorescence, higher = more signal.
The subject of assay [7] is Neuregulin-1 EGF-like domain. The assay is described as follows: small molecules binding NRG1 EGF domain – biochemical, small-molecule microarray, 635 nm fluorescence, primary screen (AID 1081).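 Also: binding of the protein to compounds printed on small-molecule microarray slides.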 The conditions noted are these: higher = more signal.
The nature of assay [8]: FRG1 expression reporter modulators in myotubes – cell-based, C2C12 myotubes, firefly/Renilla luciferase, luminescence, FRG1 inhibition for FSHD, primary screen (AID 1084). The note with it: FRG1 promoter luciferase, higher = more signal, called active from +8 up or from −8 down.
The nature of assay [9]: small molecules captured by biotinylated probe aFST – biochemical, small-molecule microarray, fluorescence 635/667, stem cell growth factor project, primary screen (AID 1086).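 Also: score merges 667 nm fluorescence with signal-to-noise of each printed compound spot.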 The note with it: higher = more signal.
A short description of assay [10]: binders of probe aHhip on microarray, primary screen, stem cell growth factor project, biochemical, small-molecule microarray, fluorescence 635/667 (AID 1087).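 Also: score merges spot fluorescence at 667nm with spot signal to noise ratio.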 The conditions noted are these: higher = more signal.
Assay [11] concerns PRMT1 (protein arginine N-methyltransferase 1). As to the kind of experiment: small molecules binding arginine methyltransferase PRMT1 – biochemical, small-molecule microarray, 635 nm fluorescence, primary screen (AID 1088).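 Also: binding of Prmt1 protein to compounds spotted on small-molecule microarray slides.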 The conditions noted are these: higher = more signal.
A short description of assay [12]: growth effects on S. cerevisiae YJM789 – YJM789 clinical isolate, OD600, 24 h, basal, primary screen (AID 1089).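 Also: growth of clinical yeast isolate S. cerevisiae YJM 789 seeded 1000 cells per well; test concentration not given here.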 The note with it: higher = more signal, called active from +8 up or from −8 down.
Assay [13] can be described thus: S. pombe growth modifiers, basal conditions – strain 972, OD600, 24 h, no modulator, primary screen (AID 1090).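 Also: basal condition with compound alone and no growth modifier present; test concentration not given here.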 The conditions noted are these: S. pombe 972 growth, higher = more signal, called active from +8 up or from −8 down.
Assay [14] is described as follows: budding yeast growth modifiers under rapamycin – strain BY4716, OD600, 96 h, primary screen (AID 1091). Also: test concentration not given here. The conditions noted are these: S. cerevisiae BY4716 + rapamycin, higher = more signal, called active from +8 up or from −8 down.
Assay [15] deals with Torsin-1A-interacting protein 2 (Homo sapiens) (UniProt Q8NFQ8). As to the kind of experiment: small molecules binding lysate-expressed LULL1 – cell lysate, human LULL1 lysate, 635/667 nm fluorescence, primary screen (AID 1092).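 Also: probe is lysate of COS7 cells overexpressing human LULL1; score merges per-feature 667 nm fluorescence with signal-to-noise.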 The note with it: small-molecule microarray, hLULL1 lysate binding, 635 nm fluorescence; higher = more signal.
A short description of assay [16]: optical density change of DRC41 E. coli – strain DRC41, OD650, 24 h, E. coli filamentation project, primary screen (AID 1093).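 Also: MC1000 strain lacking acrAB efflux and sulA so SOS filamentation is blocked; test concentration not given here.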 The note with it: E. coli DRC41 growth, higher = more signal, called active from +8 up or from −8 down.
The nature of assay [17]: probe aLefty2 binding to arrayed compounds – biochemical, biotinylated probe, 635/667 nm fluorescence, primary screen (AID 1094).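 Also: score merges spot fluorescence near 667 nm with spot signal-to-noise ratio.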 The note with it: small-molecule microarray, higher = more signal.
The subject of assay [18] is Noggin (protein binding on small-molecule microarray). The assay is described as follows: small molecules binding Noggin protein – biochemical, 635/667 nm fluorescence, primary screen (AID 1095).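 Also: score merges 667 nm feature fluorescence with signal to noise over triplicate slides.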 The conditions noted are these: 635 nm fluorescence, higher = more signal.
The target in assay [19] is Neurogenic locus notch homolog protein 3 (Homo sapiens) (UniProt Q9UM47). As to the kind of experiment: small molecules binding NOTCH3 protein – biochemical, 635/667 nm fluorescence, primary screen (AID 1096). The conditions noted are these: small-molecule microarray, 635 nm fluorescence, higher = more signal.
The nature of assay [20]: probe aEGFR binding to arrayed compounds – biochemical, biotinylated probe, 635/667 nm fluorescence, primary screen (AID 1097).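 Also: probe is a biotinylated anti-EGFR antibody binding compounds printed on slides; score combines fluorescence near 667 nm and signal to noise of each spot.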 The note with it: small-molecule microarray, higher = more signal.

Sequence of Pro-neuregulin-1, membrane-bound isoform (Homo sapiens) (Q02297 whole entry, looked up, the tested form may be a part, canonical isoform): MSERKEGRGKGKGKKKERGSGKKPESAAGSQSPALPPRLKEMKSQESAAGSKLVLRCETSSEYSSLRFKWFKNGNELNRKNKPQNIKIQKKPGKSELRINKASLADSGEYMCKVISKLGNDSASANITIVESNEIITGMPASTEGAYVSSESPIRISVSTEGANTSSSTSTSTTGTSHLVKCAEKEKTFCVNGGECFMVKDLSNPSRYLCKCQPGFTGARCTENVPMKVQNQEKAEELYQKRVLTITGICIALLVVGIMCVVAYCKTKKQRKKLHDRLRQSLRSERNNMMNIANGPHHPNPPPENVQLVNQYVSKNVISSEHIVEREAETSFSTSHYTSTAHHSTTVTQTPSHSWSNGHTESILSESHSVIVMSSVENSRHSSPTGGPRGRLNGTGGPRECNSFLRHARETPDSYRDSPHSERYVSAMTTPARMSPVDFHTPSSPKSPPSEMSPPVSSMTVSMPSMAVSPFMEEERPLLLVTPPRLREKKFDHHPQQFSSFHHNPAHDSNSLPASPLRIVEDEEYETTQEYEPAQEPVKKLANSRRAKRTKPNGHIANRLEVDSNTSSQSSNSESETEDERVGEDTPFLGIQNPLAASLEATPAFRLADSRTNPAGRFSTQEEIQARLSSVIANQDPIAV
Sequence of Torsin-1A-interacting protein 2 (Homo sapiens) (Q8NFQ8 whole entry, looked up): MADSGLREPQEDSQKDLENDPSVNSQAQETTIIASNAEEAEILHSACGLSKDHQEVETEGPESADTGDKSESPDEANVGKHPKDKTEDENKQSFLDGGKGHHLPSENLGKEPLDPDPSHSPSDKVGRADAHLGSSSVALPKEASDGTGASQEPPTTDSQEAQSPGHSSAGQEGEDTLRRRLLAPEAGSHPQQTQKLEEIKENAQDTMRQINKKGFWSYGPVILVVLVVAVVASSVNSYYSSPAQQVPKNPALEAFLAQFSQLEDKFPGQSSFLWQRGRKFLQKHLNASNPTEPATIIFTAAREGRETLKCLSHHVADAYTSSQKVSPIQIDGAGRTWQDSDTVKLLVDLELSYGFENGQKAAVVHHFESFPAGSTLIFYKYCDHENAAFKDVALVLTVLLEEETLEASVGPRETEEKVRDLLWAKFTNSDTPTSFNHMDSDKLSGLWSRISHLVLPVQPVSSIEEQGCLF
Sequence of Neurogenic locus notch homolog protein 2 (Homo sapiens) (Q04721 whole entry, looked up, canonical isoform): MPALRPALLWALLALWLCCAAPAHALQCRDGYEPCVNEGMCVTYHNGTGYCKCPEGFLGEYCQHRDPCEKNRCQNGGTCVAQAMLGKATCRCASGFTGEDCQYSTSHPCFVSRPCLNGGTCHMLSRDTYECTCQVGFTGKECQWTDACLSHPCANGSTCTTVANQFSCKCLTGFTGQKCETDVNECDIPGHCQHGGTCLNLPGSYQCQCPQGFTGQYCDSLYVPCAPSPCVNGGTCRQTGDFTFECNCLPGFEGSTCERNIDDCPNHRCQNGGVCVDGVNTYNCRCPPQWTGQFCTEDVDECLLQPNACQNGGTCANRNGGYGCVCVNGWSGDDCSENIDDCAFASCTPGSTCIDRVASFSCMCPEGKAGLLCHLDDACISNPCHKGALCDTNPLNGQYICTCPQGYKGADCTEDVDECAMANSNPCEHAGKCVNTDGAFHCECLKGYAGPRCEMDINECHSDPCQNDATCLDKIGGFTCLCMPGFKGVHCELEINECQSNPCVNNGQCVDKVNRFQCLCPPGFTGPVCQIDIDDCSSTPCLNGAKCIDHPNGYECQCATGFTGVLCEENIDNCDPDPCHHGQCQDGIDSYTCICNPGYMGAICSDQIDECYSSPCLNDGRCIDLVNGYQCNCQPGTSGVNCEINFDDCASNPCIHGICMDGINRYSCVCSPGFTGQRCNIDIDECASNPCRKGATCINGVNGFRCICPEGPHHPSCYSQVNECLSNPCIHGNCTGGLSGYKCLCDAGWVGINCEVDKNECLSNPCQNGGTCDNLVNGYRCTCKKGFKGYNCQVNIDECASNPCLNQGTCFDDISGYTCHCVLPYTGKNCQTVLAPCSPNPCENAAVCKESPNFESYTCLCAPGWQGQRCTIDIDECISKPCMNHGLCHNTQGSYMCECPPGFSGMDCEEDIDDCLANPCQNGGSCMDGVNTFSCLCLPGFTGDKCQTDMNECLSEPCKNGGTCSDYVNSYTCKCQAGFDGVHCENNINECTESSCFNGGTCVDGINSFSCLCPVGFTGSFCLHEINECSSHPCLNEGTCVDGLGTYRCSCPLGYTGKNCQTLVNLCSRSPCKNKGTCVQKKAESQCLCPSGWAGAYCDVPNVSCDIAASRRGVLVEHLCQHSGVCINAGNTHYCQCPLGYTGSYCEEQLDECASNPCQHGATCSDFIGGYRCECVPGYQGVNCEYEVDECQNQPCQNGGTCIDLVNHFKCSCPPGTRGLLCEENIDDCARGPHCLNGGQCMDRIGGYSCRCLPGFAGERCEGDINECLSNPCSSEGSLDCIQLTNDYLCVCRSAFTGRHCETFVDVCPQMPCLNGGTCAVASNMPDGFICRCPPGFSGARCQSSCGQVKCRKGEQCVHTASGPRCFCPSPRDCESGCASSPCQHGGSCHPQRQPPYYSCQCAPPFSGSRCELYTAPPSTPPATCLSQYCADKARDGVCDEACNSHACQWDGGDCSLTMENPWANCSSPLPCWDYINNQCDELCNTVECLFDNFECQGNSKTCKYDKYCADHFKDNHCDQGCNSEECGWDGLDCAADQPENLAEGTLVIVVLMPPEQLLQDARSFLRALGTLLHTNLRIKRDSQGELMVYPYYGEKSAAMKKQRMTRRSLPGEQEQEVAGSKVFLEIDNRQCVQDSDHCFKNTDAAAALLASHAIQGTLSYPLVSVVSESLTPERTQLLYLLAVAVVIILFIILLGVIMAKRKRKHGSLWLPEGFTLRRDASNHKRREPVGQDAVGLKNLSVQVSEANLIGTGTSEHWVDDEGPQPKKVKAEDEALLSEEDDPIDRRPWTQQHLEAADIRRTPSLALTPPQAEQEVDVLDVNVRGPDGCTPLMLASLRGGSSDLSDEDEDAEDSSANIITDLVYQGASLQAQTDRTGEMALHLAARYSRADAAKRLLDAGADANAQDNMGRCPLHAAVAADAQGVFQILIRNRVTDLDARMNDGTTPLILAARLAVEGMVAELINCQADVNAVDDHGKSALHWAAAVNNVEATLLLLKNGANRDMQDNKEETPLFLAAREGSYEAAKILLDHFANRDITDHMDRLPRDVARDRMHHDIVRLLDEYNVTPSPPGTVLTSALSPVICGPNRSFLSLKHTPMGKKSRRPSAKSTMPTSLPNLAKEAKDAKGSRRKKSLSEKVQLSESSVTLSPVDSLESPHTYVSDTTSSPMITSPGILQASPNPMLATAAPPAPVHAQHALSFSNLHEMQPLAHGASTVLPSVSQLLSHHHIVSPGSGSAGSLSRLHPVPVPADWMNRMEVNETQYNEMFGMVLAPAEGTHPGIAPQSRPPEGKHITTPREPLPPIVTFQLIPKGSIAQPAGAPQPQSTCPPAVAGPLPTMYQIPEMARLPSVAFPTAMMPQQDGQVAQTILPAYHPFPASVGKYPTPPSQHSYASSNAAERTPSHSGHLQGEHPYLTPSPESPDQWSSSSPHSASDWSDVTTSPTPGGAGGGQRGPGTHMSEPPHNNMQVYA

As for `CC(C)C[C@@H]1NC(=O)[C@@H]2C[C@H](C(=O)NCCCCN(C)C)[C@H](c3cccc(OCCO)c3)N2C1=O`, the composite z-score in assay [1] was 0.0116; in assay [2] it was 1.47; in assay [3], -0.143; in [4], -0.242; in [5], -0.416; in assay [6], 0.204. Further, the composite z-score in assay [7] is 1.19; in assay [9] it was -0.612; in assay [10], -0.192; in assay [11], 0.751; in assay [15], 2.85; in assay [17], -0.0258. For the same compound, the composite z-score in assay [18] is 0.592; in [19], -0.087; in assay [20] it was -0.183. The z-score in assay [8] is 6.17 (inactive); in assay [12], -1.01 (inactive); in assay [13] it was 0.162 (inactive); in [14], -1.01 (inactive); in assay [16], 0.659 (inactive).

Take `COC(=O)c1c(CC[C@@H](CO)NC(=O)N2CCC[C@H]2Cn2cc(Cc3ccccc3)nn2)oc(C(C)=O)c1C(=O)OC`: the composite z-score in assay [1] is -0.506; in assay [2] it was 0.268; in assay [3], -0.0759; in assay [4] it was 0.325; in [5], 0.0554; in [6], 0.638. Moreover, the composite z-score in [7] is 1.12; in assay [9], 0.22; in assay [10], 0.2; in [11], 1.28; in assay [15], 3.14; in assay [17], -0.147. Moreover, the values for the composite z-score in [18], in [19] and in [20] were 0.387, 0.524 and -0.111, respectively. The z-score in assay [8] is 0.0223 (inactive); in assay [12] it was 0.102 (inactive); in assay [13], -0.279 (inactive); in assay [14], -1.45 (inactive); in assay [16], -0.0178 (inactive).

For `[N-]=[N+]=Nc1ccccc1C[C@]1(C(=O)N2CCOCC2)N=C(c2ccc(OCCCO)cc2)O[C@H]1c1ccccc1`, the composite z-score in assay [1] was 0.747; in assay [2], 1.49; in assay [3] it was 0.17; in assay [4], 0.983; in assay [5] it was 1.48; in assay [6], 1.13. The composite z-score is 1.23 in [7]; 1.29 in [9]; 0.348 in [10]; 1.55 in [11]; 2.69 in [15]; 0.178 in assay [17]. In addition, the composite z-score in [18] worked out at 0.593; in assay [19], 0.871; in assay [20] it was 0.134. Moreover, the z-score in assay [8] is -1.62 (inactive); in assay [12], 0.491 (inactive); in [13], -8.46 (active); in assay [14], 1.42 (inactive); in assay [16], 1.94 (inactive).

Consider `COc1ccc(CCN2C(=O)[C@@]3(Cc4ccccc42)c2ccccc2C(=O)N(Cc2ccccc2OC)[C@H]3c2ccc(CO)cc2)cc1`, for which the composite z-score in assay [1] was 0.502; in assay [2], -0.277; in assay [3], 0.0252; in assay [4], -0.0162; in assay [5], -0.779; in [6], -0.634. Also, the composite z-score in assay [7] was -0.322; in assay [9], -0.275; in assay [10], 0.21; in assay [11] it was 0.177; in assay [15], 1.66; in assay [17], 0.0877. Besides, the composite z-score in assay [18] is -1.36; in assay [19], -0.642; in assay [20] it was -0.204. The z-score in assay [8] was -1.01 (inactive); in [12] it was -0.585 (inactive); in [13], -1.23 (inactive); in assay [14], -1.42 (inactive); in assay [16], 0.237 (inactive).

With `C=CCOC(=O)[C@H]1[C@@H]2C(=O)O[C@@H](c3ccccc3)[C@@H](c3ccccc3)N2[C@@H](c2ccc(OCCOC(=O)[C@@H]3C[C@@H]4C(=O)N[C@@H](CCCCN(C)C)C(=O)N4[C@@H]3c3ccc(O)cc3)cc2)[C@]12C(=O)Nc1ccccc12`, the composite z-score in [1] is -0.0613; in assay [2], 0.639; in [3] it was -0.113; in [4], 0.389; in assay [5], 0.69; in assay [6], 0.965. The composite z-score worked out at 1.26 in assay [7]; 0.29 in assay [9]; 0.0623 in assay [10]; 1.55 in [11]; 2.57 in [15]; 0.253 in assay [17]. Besides, the composite z-score in assay [18] was 1.7; in [19], 1.05; in assay [20], -0.0177. Further, the z-score was 0.585 (inactive) in [8]; 0.693 (inactive) in assay [12]; -2.78 (inactive) in [13]; 0.436 (inactive) in [14]; -1.6 (inactive) in assay [16].
